p53 reactivation: mutant p53 re-activation in reporter cells | Potency, µM (top dose mostly 92.2 µM), without a hit: at the highest dose activity change, positive = activation, hits mostly activators | H1299 p53-A138V BP100-luciferase reporter, luminescence, 24 h | 320,000 tested, 0.063% active; also: potency is read from the fitted curve at half-maximal effect; % of control where 0% means no effect; nearly all actives have a fitted effect of over 45% in size
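H1299 (p53-null), stable ts p53-A138V + BP100-Luc; 1000 cells/well, Opti-MEM/10% FBS; cpd 4 pt, 1:5; 24 h, 37 deg C, 5% CO2; detection reagent 10 min RT; luminescence.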
Giardia killer: kills Giardia lamblia. Giardia lamblia trophozoite viability. activity change, % at 7.66 µM, hits read low. 340,000 tested, 0.15% active. AID 540267; in the data active = activity change below about -80%; inconclusive = between about -30% and that limit;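 also: parasites exposed to compound for two days anaerobically before the ATP read; % is scaled to controls: 0 for no effect and ±100 for the full control effect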
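ATP-content bioluminescence gauges trophozoite survival. Cells (100/well) receive compound and incubate anaerobically for 48 hrs at 37 deg C; detection reagent follows for 15-30 min at room temperature.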
ELG1 repair inh: blocks ELG1-dependent DNA repair in HEK293T cells; HEK293T ELG1-luciferase reporter, luminescence, 16 h; DNA damage induced by 5-fluorouridine; Potency, µM (titrated, usually from 46.1 µM), without a hit: at the highest dose activity change, negative = inhibition, usual class: inhibitors; 330,000 tested, 2.3% active; also: potency is read from the fitted curve at half-maximal effect; % is scaled to controls: 0 for no effect and ±100 for the full control effect; nearly all actives have a fitted effect of over 55% in size
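HEK293T cells expressing luciferase-tagged ELG1 (2,000/well) received 5-Fluorouridine plus compound or DMSO for 16 hr at 37 °C. Luciferase was read by ONE-Glo luminescence after 30 min at room temperature.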
RORg inh: ROR gamma (mouse) transcription inhibition; Potency, µM (doses to about 53.6 µM), inactives show at the highest dose activity change, negative = inhibition, hits mostly inhibitors; Drosophila S2 Gal4-RORgamma UAS-luciferase reporter, 20 h; 310,000 tested, 5.4% active; P51450; AID 2551; also: potency is read from the fitted curve at half-maximal effect; % is scaled to controls: 0 for no effect and ±100 for the full control effect; nearly all actives have a fitted effect of over 60% in size
Target sequence (P51450 whole entry, looked up, the tested form may be a part): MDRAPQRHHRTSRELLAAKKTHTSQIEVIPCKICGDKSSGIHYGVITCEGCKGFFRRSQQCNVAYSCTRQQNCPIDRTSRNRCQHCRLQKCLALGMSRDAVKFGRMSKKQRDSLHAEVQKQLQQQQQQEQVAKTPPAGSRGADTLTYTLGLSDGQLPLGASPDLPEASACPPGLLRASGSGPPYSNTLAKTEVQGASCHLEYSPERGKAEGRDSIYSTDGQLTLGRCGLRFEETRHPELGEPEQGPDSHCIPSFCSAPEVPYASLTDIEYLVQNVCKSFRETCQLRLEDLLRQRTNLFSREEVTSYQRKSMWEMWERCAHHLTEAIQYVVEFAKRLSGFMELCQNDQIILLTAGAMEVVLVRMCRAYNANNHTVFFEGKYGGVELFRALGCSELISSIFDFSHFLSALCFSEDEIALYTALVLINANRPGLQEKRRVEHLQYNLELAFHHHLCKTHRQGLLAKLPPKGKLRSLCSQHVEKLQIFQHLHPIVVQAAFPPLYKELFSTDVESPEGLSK
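Stable Schneider cell line, Gal4 DNA-binding domain fused to ROR gamma, UAS-luciferase. Cmpd 1 hr RT → CuSO4 700 uM final → 20 hr RT → luciferase reagent 10 min → luminescence.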
VP16 counter: counter-screen for ROR gamma inhibitors: Gal4-VP16 reporter; Drosophila S2 Gal4-VP16 UAS-luciferase, luminescence, 20 h; Potency, µM (series often up to 53.6 µM), for the others: top-dose activity, negative = inhibition, most hits filed as inhibitors; 310,000 tested, 3.5% active; AID 2546;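 also: Gal4-VP16 expression switched on by copper sulfate through the metallothionein promoter; potency is read from the fitted curve at half-maximal effect; % is scaled to controls: 0 for no effect and ±100 for the full control effect; nearly all actives have a fitted effect of over 50% in size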
BRCA1 expr act: BRCA1 expression activation; Potency, µM (doses to about 46.1 µM), for inactives: top-dose activation, actives largely listed as activators; 380,000 tested, 1.1% active; MCF7-BRCA1-FFLuc reporter, luminescence, 48 h; response scale: scaled: vehicle 0%, 10 µM genistein 100%; also: potency is read from the fitted curve at half-maximal effect; nearly all actives have a fitted effect of over 80% in size
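Luminescence from a BRCA1-driven firefly luciferase in MCF7 cells was the read-out, taken 15 min after substrate addition following 48 h compound exposure at 37 °C. Data were normalized to a 10 microM genistein control and DMSO vehicle.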
Active calls of the source: *; ? = inconclusive; / = no result given; [ ] = dose if it differs, or a comment. Sampled rows, rich in hits. Any-hit rate of the full collection: about 7.6%. Unless noted, calls follow the shape of the dose curve; as a rule, active = well fitted curve in the direction sought with a large enough effect; inconclusive = small, poorly fitted or top-dose-only effect, or another doubt; inactive = no such curve, though single readings can be large; an effect the other way counts as inactive or inconclusive.

SMILES	p53 reactivation	Giardia killer	ELG1 repair inh	RORg inh	VP16 counter	BRCA1 expr act
COCCN1CSC(=S)N(Cc2ccco2)C1	19%	?	-20%	?	-15%	91%
Nn1c(Nc2ccccc2)nc2ccccc21	?	-13	?	7%	9%	10µM*
Cc1c(C(=O)NCc2ccccc2)oc2ccc(S(=O)(=O)N3CCC4(CC3)OCCO4)cc12	5%	-4	4.1µM*	37%	12%[0.365 µM]	0%
Cc1sc(NC(=O)C2CSC3(C)CCC(=O)N23)nc1-c1ccc(F)cc1 (configuration not stated)	-13%	0	18µM*	20%	1%	-67%
COc1ccccc1NC(=S)NC(=O)C(C)(C)C	-13%	4	?	23%	-3%	17%
O=C(COc1ccc(Br)cc1Cl)NC(=S)N1CCc2ccccc21	19%	17	?	0.79µM*	0.71µM*	59%
Fc1cccc(F)c1/C=N/NC(=S)Nc1cccnc1	4%	15	-6%	1.3µM*	3.5µM*	-16%
CCc1noc(-c2ccc(N3CCC(C)CC3)c([N+](=O)[O-])c2)n1	/	/	/	/	/	8.9µM*
COc1ccc2o/c(=N\O)c(C(=O)Nc3ccccc3OC)cc2c1	16%	-6	21%	2.8µM*	?	15%
CC(C)(Oc1ccc(Br)cc1)C(=O)Nc1cc(-c2nc3ccccc3[nH]2)ccc1Cl	/	/	/	/	/	1%
CC(C)CSc1n[nH]c(=S)s1	4%	-14	-18%	10µM*	-10%	20%
CCOC(=O)c1ccc(NC(=O)c2cn(CCC#N)nc2-c2ccc3c(c2)OCCO3)cc1	-15%	0	15µM*	25%	2%	4%
Cc1ccc(-c2nc3ccccc3c(=O)n2N)cc1	-26%	9	8%	-23%	2%	-23%
CCOC(=O)c1ccc(NS(=O)(=O)c2ccc3oc(=O)[nH]c3c2)cc1	-2%	7	5%	-2%	10%	-4%
CC(=O)Cn1ncc(N(C)Cc2ccccc2)c(Cl)c1=O	27%	2	?	-10%	-10%	?
O=C(/C=C/c1ccccc1)NC(=S)NNC(=O)c1cnccn1	13%	19	20%	-2%	-4%	-57%
O=C(NCCN1CCOCC1)c1ccncc1	11%	-3	8%	-13%	2%	2%
CN(C)C(=S)N=Nc1[nH]c2ccccc2c1O	6%	?	?	0.89µM*	5.6µM*	17%
CC(C)CC(=O)NC(=S)Nc1ccc(S(=O)(=O)N2CCCC2)cc1	-3%	13	-25%	16µM*	-13%	-14%
CC(C)(C)CC(=O)Nc1ccc(-c2cn3cccnc3n2)cc1	24%	?	?	-28%	-23%	94%
Cc1nccn1CC(=O)N/N=C/c1c[nH]c2ccccc12	1%	28	-13%	7%	3%	-15%
COc1cc(/C=N/n2c(-c3ccc4c(c3)NC(=O)CO4)csc2=Nc2cccc(C)c2)ccc1O	-8%	5	15µM*	?	?	-74%
CCOC(=O)NC(=O)/C(C=Nc1ccc(Cl)cc1)=C(\C)O	0%	-13	-8%	1%	-2%	-2%
Cn1c(=O)n(C/C=C/c2ccccc2)c(=O)c2c1nc1n2CCCN1c1ccc(F)cc1	0%	-15	23µM*	0%	-13%	-64%
COc1ccc(/C=C/C(=O)CC(=O)/C=C/c2cccc(O)c2OC)cc1O	/	/	/	6.3µM*	4%	/
SMILES	p53 reactivation	Giardia killer	ELG1 repair inh	RORg inh	VP16 counter	BRCA1 expr act
CCOc1ccc(S(=O)(=O)n2ccnc2C)cc1	/	/	5%	6%	-5%	/
COc1ccc(-c2csc(N3C(=N)SCC3=O)n2)cc1	2%	-18	?	4µM*	?	?
Fc1ccc(Cc2cn3cc(-c4ccc(Cl)cc4)nc3s2)cc1	/	/	/	/	/	0.89µM*
CC(C)c1ccccc1NC(=O)COC(=O)c1c2c(nc3ccccc13)CCN(Cc1ccccc1)C2	3%	-18	12µM*	23%	-25%	-82%
Cc1ccccc1-c1nnc(SCCC(=O)N2CCOCC2)o1	13%	-10	?	-37%	-21%	-2%
CCOc1ccc(NC(=O)N2CC(C)OC(C)C2)cc1 (configuration not stated)	0%	26	-1%	-5%	-4%	-18%
C=CCc1ccccc1OCC(=O)NNC(=S)NCc1ccccc1	3%	-2	-2%	1.4µM*	10µM*	-11%
CC(C)c1[nH]nc2c1C(c1ccc(OC(=O)c3ccco3)cc1)C(C#N)=C(N)O2 (configuration not stated)	-5%	-4	2%	?	20%	-1%
Nc1nnc(/C=C/c2cccc([N+](=O)[O-])c2)s1	24%	20	?	9%	-1%	16µM*
COc1ccc(Oc2ncc3ncc(=O)n(Cc4cccs4)c3n2)cc1	/	/	/	3%	-2%	/
CS(=O)(=O)Nc1ccc(-c2n[nH]c(=S)n2-c2ccccc2)cc1	-2%	13	1%	?	9%	1%
COc1cc(CN(C)CC(=O)c2[nH]c(C)c(C(C)=O)c2C)ccc1OC(F)F	-8%	-8	?	3%	2.8µM*	-49%
Cc1cc(Cl)ccc1OCCCC(=O)N1CCN(S(=O)(=O)c2ccccc2)CC1	-8%	-1	?	/	/	-49%
Cc1ccc2nc(-c3ccc(O)cc3)c(Nc3ccc4c(c3)OCCO4)n2c1	?	12	16%	-38%	6%	-2%
O=C(Cc1nc2ccccc2[nH]1)c1cccc([N+](=O)[O-])c1	5%	-4	4.1µM*	-17%	-3%	-56%
COc1cccc2c1C(=O)c1c(O)c3c(c(O)c1C2=O)C[C@](O)(C(=O)CO)C[C@H]3O[C@@H]1C[C@H](N)[C@H](O)[C@H](C)O1	/	/	/	1.1µM*	7.1µM*	/
O=C(c1cnn2c(C(F)F)cc(-c3ccccc3)nc12)N1CCc2ccccc21	-2%	0	?	11%	8%	-6%
CN(C)c1ccc(C=Nc2ccc(N(C)C)cc2)cc1	40µM*	-1	?	?	?	-37%
